From PubChem
Mdm2 MdmX PPI: human Mdm2/MdmX binding inhibition | 3% of 330,000 active | SaOS-2 split-luciferase Mdm2/MdmX complementation, luminescence | inhibition, % at 8 µM | AID 485346;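 active = inhibition of at least 50% at 8 µM in the primary screen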
Target sequence (O15151 whole entry, looked up): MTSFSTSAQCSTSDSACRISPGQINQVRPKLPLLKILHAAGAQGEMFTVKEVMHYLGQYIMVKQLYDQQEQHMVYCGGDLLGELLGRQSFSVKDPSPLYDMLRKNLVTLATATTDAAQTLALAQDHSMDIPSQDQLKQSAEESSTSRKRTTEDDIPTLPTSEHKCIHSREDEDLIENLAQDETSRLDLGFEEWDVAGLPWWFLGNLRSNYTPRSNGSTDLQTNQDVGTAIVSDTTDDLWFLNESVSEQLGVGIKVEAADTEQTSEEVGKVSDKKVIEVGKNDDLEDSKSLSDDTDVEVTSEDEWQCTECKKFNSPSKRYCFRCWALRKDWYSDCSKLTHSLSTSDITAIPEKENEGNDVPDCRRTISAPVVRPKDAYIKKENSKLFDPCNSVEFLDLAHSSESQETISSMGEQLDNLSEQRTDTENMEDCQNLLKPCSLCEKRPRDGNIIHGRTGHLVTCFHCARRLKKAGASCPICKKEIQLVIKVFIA
Target sequence (Q00987 whole entry, looked up): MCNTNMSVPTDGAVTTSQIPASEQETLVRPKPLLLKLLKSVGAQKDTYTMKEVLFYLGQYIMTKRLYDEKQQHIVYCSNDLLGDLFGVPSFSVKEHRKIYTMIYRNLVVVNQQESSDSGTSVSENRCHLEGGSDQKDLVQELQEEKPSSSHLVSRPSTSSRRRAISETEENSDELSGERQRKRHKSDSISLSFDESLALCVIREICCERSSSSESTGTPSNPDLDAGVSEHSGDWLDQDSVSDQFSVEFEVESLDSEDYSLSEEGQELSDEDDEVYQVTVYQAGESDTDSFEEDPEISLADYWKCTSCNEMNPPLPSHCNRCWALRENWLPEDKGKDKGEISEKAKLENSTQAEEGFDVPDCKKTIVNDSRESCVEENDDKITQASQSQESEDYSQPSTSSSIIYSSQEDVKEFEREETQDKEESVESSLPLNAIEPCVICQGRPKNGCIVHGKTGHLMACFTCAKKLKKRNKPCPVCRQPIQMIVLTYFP
Beta apoptosis: beta cell apoptosis inhibition; 0.8% of 300,000 active; protection from apoptosis, % (test concentration not listed); INS-1E cytokine-induced death, ATP luminescence, 48 h; percent of positive-control rescue, neutral wells zero;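 active = Every replicate reaches about 75%, or at least half do and their mean reaches it too, limit read from the data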;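 also: higher means more ATP so stronger rescue from cytokine killing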
Jurkat NFkB inh: lowers PMA/ionomycin-induced NF-kB signal in Jurkat cells; PMA/ionomycin-induced NF-kB luciferase reporter, luminescence; inhibition, % at 4 µM; 0.53% of 330,000 active; AID 435003; in the data active = inhibition above about 50%
697 NFkB inh: inhibitors of the PMA/ionomycin-induced NF-kB reporter in 697 B cells; AID 435022; 697 B-cell NF-kB luciferase reporter, 16 h; 0.33% of 330,000 active; inhibition, % at 4 µM; in the data active = inhibition above about 35%
CSC inhib: cancer stem cell inhibition; cancer stem cell-like cells viability, luminescence; inhibition, % at 7.5 µM; 1.1% of 300,000 active; in the data active = inhibition above about 75%; tested in HMLE shEcad cells
Gli-Sufu block: antagonists of Gli-Sufu signaling; Sufu-KO-LIGHT fibroblasts, Gli luciferase reporter luminescence; inhibition, % at 5 µM; 0.74% of 340,000 active; AID 588413;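 active = inhibition above about 55%, limit read from the data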
697 NFkB conf: inhibitors of the PMA/ionomycin-induced NF-kB reporter in 697 B cells, retest. shares compounds with 697 NFkB inh. inhibition, % at 4 µM. 697 B-cell NF-kB luciferase, 16 h. 35% of 2,000 active; in the data active = inhibition mostly above about 28%, no sharp cut-off; inactive = mostly below about 22%
Mdm2 MdmX conf: confirmation of human Mdm2/MdmX interaction inhibitors; shares compounds with Mdm2 MdmX PPI; Mdm2-MdmX binding, luminescent assay; inhibition, % at 8 µM; 55% of 10,000 active; AID 489028; in the data active = inhibition above about 40%
FLuc counter: full-length luciferase inhibition in Mdm2/MdmX counter-screen; shares compounds with Mdm2 MdmX PPI; SaOS-2 full-length luciferase counterscreen, luminescence; inhibition, % at 8 µM; 77% of 6,200 active;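 active = mean inhibition at 8 µM reaching about 37%, which flags the compound as non-specific, limit read from the data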;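 also: p53-null SaOS-2 cells with luciferase driven by a doxycycline-inducible promoter; compound on cells about two nights before reading with doxycycline added after day one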
A number is an active result; n = inactive; u = inconclusive; x = no result shown. A selection: hits, their analogues and other compounds. The true share with any hit is near 4.5%.

SMILES | Mdm2 MdmX PPI | Beta apoptosis | Jurkat NFkB inh | 697 NFkB inh | CSC inhib | Gli-Sufu block | 697 NFkB conf | others
Cc1cc(NC(=O)Nc2cccc([N+](=O)[O-])c2)no1 | n | n | n | n | n | n | x
CN1CCN(c2ccccc2NC(=O)c2ccc(N3CCCC3)c([N+](=O)[O-])c2)CC1 | n | x | n | n | x | n | x
CC(=O)c1ccc(N2CCN(S(=O)(=O)c3cc(-c4cc(C)no4)ccc3C(C)C)CC2)cc1 | n | n | n | n | u | n | x
COc1cc(Cl)c(C)cc1NC(=O)CSC1=NCCS1 | n | n | n | n | n | n | x
CCC(=O)/C=C1/Sc2ccccc2N1CC | n | n | n | n | n | n | x
Cc1ccc2c(c1)C(=O)C(=O)N2c1ccc(Cl)cc1 | n | n | n | n | n | n | x
CC(C)CCC1(CCO)C(=O)N=C(N)NC1=O (stereo not drawn) | x | x | x | x | x | n | x
NS(=O)(=O)c1ccc(CNC(=O)c2ccc3c(=O)n4c(nc3c2)CCC4)cc1 | n | n | n | n | n | n | x
N#C/C(=C\Nc1ccc2cn[nH]c2c1)c1nc(-c2ccccc2)cs1 | x | x | x | x | x | n | x
Cc1ccc(NC(=O)COC(=O)/C=C/c2c(C)nn(-c3ccc(F)cc3)c2Cl)cc1F | 52 | n | n | n | n | n | x | Mdm2 MdmX conf=n
Cc1onc(-c2ccccc2)c1C(O)c1ccc(F)cc1 (stereo not drawn) | n | n | n | n | n | n | x
Cc1cccc(C(=O)O/N=C(\N)c2ccccn2)c1 | 65.1 | n | n | n | n | n | x | Mdm2 MdmX conf=63.0;FLuc counter=99.6
COc1ccc2[nH]cc(CCNC(=O)Cn3cc(C)c(=O)[nH]c3=O)c2c1 | x | x | x | x | x | n | x
Cc1ccc(C2C3=C(CC(C)(C)CC3=O)NC3=C2C(=O)c2ccccc23)cc1 (stereo not drawn) | n | n | n | n | n | n | x
Cc1cc(C)c(S(=O)(=O)N2CCCCC2CCNC(=O)C(=O)NC2CC2)c(C)c1 (stereo not drawn) | 92 | n | n | n | n | n | n | Mdm2 MdmX conf=94;FLuc counter=n
Cc1ccccc1-c1n[nH]c(=S)n1/N=C/c1c(C)nn(-c2ccccc2)c1C | 87 | n | n | n | n | n | n | Mdm2 MdmX conf=53;FLuc counter=103
CCCCNc1nc(N)nc(-c2cc(Cl)ccc2O)n1 | n | n | n | n | x | n | n
O=C(Nc1ccc2nc3n(c(=O)c2c1)CCCCC3)c1cc([N+](=O)[O-])ccc1F | 98.1 | n | n | n | u | n | x | Mdm2 MdmX conf=79.3;FLuc counter=n
COc1ccc(-c2nsc(SCC(=O)Nc3cc(C)on3)n2)cc1 | n | n | n | 43 | n | n | 30
COc1cc(C2C(C#N)=C(N)Oc3cc(N)ccc32)cc(OC)c1OC (stereo not drawn) | 88 | n | n | 39 | x | 55 | 45 | Mdm2 MdmX conf=66;FLuc counter=68
CC(C)(C)c1ccc(-c2cc(-c3ccccc3O)[nH]n2)cc1 | 58 | n | n | n | n | n | n | Mdm2 MdmX conf=65;FLuc counter=139
COc1ccccc1NS(=O)(=O)c1ccc(C(=O)N2CCN(c3ccccn3)CC2)cc1 | n | n | n | n | n | n | x
Cc1ccc(C(=O)COC(=O)c2nc(Cl)ccc2Cl)cc1 | n | n | n | n | x | n | x
CC(C(=O)Nc1ccc(C(N)=O)cc1)N1C(=O)c2ccccc2S1(=O)=O (stereo not drawn) | n | x | n | n | n | n | x
Cc1cc(=O)[nH]c2c(C)cc(S(=O)(=O)N3CCCCC3)cc12 | 70 | n | n | 43 | n | n | 36 | Mdm2 MdmX conf=54;FLuc counter=89
SMILES | Mdm2 MdmX PPI | Beta apoptosis | Jurkat NFkB inh | 697 NFkB inh | CSC inhib | Gli-Sufu block | 697 NFkB conf | others
CCOC(=O)C1=C(NC(=S)NC(=O)c2ccccc2)c2ccccc2CC1C(C)C (stereo not drawn) | 96 | n | n | n | n | n | n | Mdm2 MdmX conf=n
COc1ccc(NC(=O)N2CCCC2C(=O)NCc2cccs2)cc1 (stereo not drawn) | n | n | n | n | n | n | x
CCN(c1ccccc1)S(=O)(=O)c1ccc(NC(=O)c2nc(S(C)(=O)=O)ncc2Cl)cc1 | 99.2 | 98.4 | n | n | 99.3 | n | x | Mdm2 MdmX conf=95.8;FLuc counter=51.2
O=C(NCCS(=O)(=O)NCc1cccnc1)c1ccccc1 | n | n | n | n | n | n | x
CC(C(=O)Nc1nc(-c2ccc(F)cc2)cs1)N1C(=O)C2CC=CCC2C1=O (stereo not drawn) | n | n | n | n | n | n | x
COc1ccc(C(=O)O/N=C(\N)c2ccccc2)c(OC)c1 | 93 | n | n | n | n | n | n | Mdm2 MdmX conf=77;FLuc counter=164
Cc1cccc(NC(=O)c2ccc(S(=O)(=O)N3CCCCC3)cc2)c1 | n | n | n | n | n | n | x
COc1cc(-c2ccc(NC(=O)NC3CC3)c(OC)c2)ccc1NC(=O)NC1CC1 | 91 | n | n | n | n | x | n | Mdm2 MdmX conf=57;FLuc counter=73
O=C1NC(=S)S/C1=C/c1ccc(N2CCOCC2)o1 | n | n | n | n | n | n | x
Cc1cc(C)cc(NS(=O)(=O)c2c(C(=O)N3CCOCC3)c(C)n(C)c2C)c1 | n | x | n | n | n | n | x
O=C(Nc1ccc(F)cc1)c1nn(-c2ccccc2)c(=O)cc1Cl | x | x | x | x | x | n | x
CCCc1c(C(=O)Nc2ccc(F)cc2F)cnn1-c1ccccc1 | n | n | n | n | n | n | x
Cn1cc(Cl)c(C(=O)Nc2nc3ccccc3s2)n1 | n | n | n | n | n | n | n
C=CCC[C@H](Cc1ccc(F)cc1)C(=O)OC[C@@H](Cc1c[nH]c2ccccc12)NC(=O)[C@@H](CC=C)CC(=O)N(CCO)Cc1ccccc1 | 85.9 | n | n | n | 79.2 | n | x | Mdm2 MdmX conf=n
CCN(CC)CCCN=Cc1c(-c2ccccc2)[nH]n(-c2nc3ccccc3s2)c1=O | n | n | n | 40 | n | n | 42
Cc1sc2nc(C3CC3)nc(SCC(=O)N3c4ccccc4CC3C)c2c1C (stereo not drawn) | 85 | n | n | n | n | n | n | Mdm2 MdmX conf=90;FLuc counter=53
Cn1c(SCc2cccc(F)c2)nnc1-c1ccncc1 | n | n | n | n | n | n | x
Cc1ccc(-c2nc(CS(=O)(=O)CC(=O)Nc3cc(F)ccc3F)c(C)o2)cc1 | n | n | n | n | x | n | x
CC(=O)c1nn(-c2cccc(Br)c2)cc1C(=O)c1ccc(C)cc1 | n | n | n | n | n | n | x
CCOC(=O)C1=C(NC(=S)NC(=O)c2ccccc2)c2ccccc2CC1(C)CC (stereo not drawn) | 77 | n | n | n | n | n | n | Mdm2 MdmX conf=66;FLuc counter=53
Cc1nnc2sc(SCc3ccc(Br)cc3)nn2c1=O | n | n | n | 37 | n | n | n
CC(=O)c1cccc(NC(=O)CN2CCc3cc4c(cc3C2)OCCCO4)c1 | n | n | n | n | n | n | x
C/C(=N/NC(=O)c1ccccn1)c1ccncc1 | n | n | n | n | n | n | x
CC1=CC(C)(C)n2c(O)c(N=NC(N)=S)c3cc(C)cc1c32 | n | n | n | n | n | n | x
